Measured values: PubChem BioAssay (Tox21)
“And” between values parts separate entries of the source, which are not always exact repeats. Identical values can stand only once. Results filed as inconclusive are left out. More than one record can exist for a structure, and the calls need not agree. The source made the active and inactive calls. Unless noted, calls follow the shape of the dose curve; as a rule, active = well fitted curve in the direction sought with a large enough effect in the repeat runs; inconclusive = weak or mixed curves; inactive = no such curve, though single readings can be large; an effect the other way counts as inactive or inconclusive.

Tests used:
[1] = biological target: Estrogen receptor beta (Homo sapiens) (UniProt Q92731); assay: qHTS assay to identify small molecule agonists of the estrogen receptor beta (ER-beta) signaling pathway (AID 1259377; active = well fitted activation curve with a large enough effect in the signal ratio in the repeat runs, not every such curve was filed as active; the % refers to the signal ratio)
Procedure, shortened: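 Beta-lactamase reporter readout: fluorescence of LiveBLAzer B/G FRET substrate after 2 h at room temperature, following 16 h compound treatment of ER-beta-UAS-bla HEK293T cells at 37C in 2% charcoal-stripped FBS medium.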

[2] = biological target: Estrogen receptor beta (Homo sapiens) (UniProt Q92731); assay: qHTS assay to identify small molecule antagonists of the estrogen receptor beta (ER-beta) signaling pathway (AID 1259378; active = well fitted inhibition curve with a large enough effect in the signal ratio in the repeat runs, not every such curve was filed as active; the % refers to the signal ratio; also: potency is read from the fitted curve at half-maximal effect)
Procedure, shortened: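 ER-beta-UAS-bla HEK293T cells in 2% charcoal-stripped FBS medium treated with compound plus 1nM final 17-beta-estradiol for 16 hr at 37C. Beta-lactamase reporter read by FRET substrate fluorescence after 2 hours at room temperature.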

[3] = qHTS assay to identify small molecule agonists of the androgen receptor (AR) signaling pathway in the presence of an antagonist - cell viability counter screen (AID 1259379); also: nearly all actives have a fitted effect of over 25% in size; also: potency is read from the fitted curve at half-maximal effect
Procedure, shortened: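 Fluorescence from CellTiter-Fluor, added after 15 hr and read 1 hr later, gave cell viability. Cells were MDA-kb2 exposed to compounds (15 concentrations) in the presence of 3.0uM nilutamide at 37C, 0% CO2.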

[4] = qHTS assay to identify small molecule agonists of the estrogen receptor beta (ER-beta) signaling pathway - cell viability counter screen (AID 1259380); also: nearly all actives have a fitted effect of over 30% in size; also: potency is read from the fitted curve at half-maximal effect
Procedure, shortened: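 Same-well viability counter screen. Cells: ER-beta-UAS-bla HEK293T, plated 6 hr before compound, in 2% charcoal-stripped FBS. Compound exposure 16 hr, 37C; viability by CellTiter-Glo luminescence after 30 min at room temperature.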

[5] = biological target: Estrogen receptor (Homo sapiens) (UniProt P03372); assay: qHTS assay to identify small molecule agonists of the estrogen receptor alpha (ER-alpha) signaling pathway in the presence of an antagonist (AID 1259383; calls by dose curve; also: nearly all actives have a fitted effect of over 15% in size; also: potency is read from the fitted curve at half-maximal effect; as to activation: top concentration of the series differs between compounds)
Procedure, shortened: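 Cells are hormone-deprived for 5 days (charcoal-stripped FBS, no phenol red), plated for 24hr, spiked with 10.0nM ICI-182,780, then dosed at 15 concentrations. After 22hr at 37C, ONE-Glo luminescence reports ERE-luciferase activity.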

[6] = qHTS assay to identify small molecule agonists or antagonists of the thyroid stimulating hormone receptor (TSHR) signaling pathway - wild type cell line counter screen (AID 1259384; calls by dose curve)
Procedure, shortened: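 Wild-type Hek293 cells, 800/well, 18 h at 37C, then compound with Ro20-1724 for 30 min RT. cAMP by HTRF (cAMP-d2/anti-cAMP cryptate), 1 h RT, fluorescence read. 15 concentrations, triplicates.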

[7] = biological target: Thyrotropin receptor (Homo sapiens) (UniProt P16473); assay: qHTS assay to identify small molecule antagonists of the thyroid stimulating hormone receptor (TSHR) signaling pathway (AID 1259385; calls by dose curve; also: nearly all actives have a fitted effect of over 20% in size; also: potency is read from the fitted curve at half-maximal effect)
Procedure, shortened: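 TSHR-HEK293 cells (800/well) plated 18 h, then compounds with Ro20-1724 and TSH at 1.5 ng/mL final, 30 min at room temperature. cAMP quantified by HTRF (cAMP-d2/anti-cAMP-cryptate, 1 h); 15 concentrations in triplicate.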

[8] = qHTS assay to identify small molecule agonists of the estrogen receptor alpha (ER-alpha) signaling pathway in the presence of an antagonist - cell viability counter screen (AID 1259386);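 also: cells exposed to compounds for 22 h at 37 °C before the viability read; nearly all actives have a fitted effect of over 30% in size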; also: potency is read from the fitted curve at half-maximal effect
Procedure, shortened: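 Cells are starved of estrogens for 5 days in charcoal-stripped serum, seeded for 24hr and co-treated with ICI-182,780 (10.0nM final) and test compounds. After 22hr at 37C, viability is read as CellTiter-Fluor fluorescence.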

[9] = biological target: Progesterone receptor (Homo sapiens) (UniProt P06401); assay: qHTS assay to identify small molecule agonists of the progesterone receptor (PR) signaling pathway (AID 1346784; calls by dose curve; also: nearly all actives have a fitted effect of over 30% in size)
Procedure, shortened: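 HEK 293T PR-UAS-bla reporter cells, 2% charcoal-stripped FBS; 6 hr settle at 37C/5% CO2, compound (DMSO) 16 hr, LiveBLAzer B/G FRET substrate 2 hr RT, fluorescence intensity read.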

[10] = biological target: Progesterone receptor (Homo sapiens) (UniProt P06401); assay: qHTS assay to identify small molecule antagonists of the progesterone receptor (PR) signaling pathway (AID 1346795; active = well fitted inhibition curve with a large enough effect in the signal ratio in the repeat runs, not every such curve was filed as active; the % refers to the signal ratio; also: potency is read from the fitted curve at half-maximal effect)
Procedure, shortened: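 Beta-lactamase reporter, HEK293T PR-UAS-bla line; 2% charcoal-stripped FBS; 6 hr pre-incubation, 37C/5% CO2. Compound + R5020 1 nM final, 16 hr. LiveBLAzer B/G FRET substrate, 2 hr RT; fluorescence intensity read.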

[11] = qHTS assay to identify small molecule antagonists of the progesterone receptor (PR) signaling pathway - cell viability counter screen (AID 1346798); also: nearly all actives have a fitted effect of over 50% in size; also: potency is read from the fitted curve at half-maximal effect
Procedure, shortened: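 Luminescence readout (CellTiter-Glo, 30 min, RT) of viability in PR-UAS-bla HEK293T cells exposed to compound and R5020 agonist for 16 hr at 37C, 5% CO2; run in the same wells as the beta-lactamase reporter read.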

[12] = qHTS assay to identify small molecule agonists of the progesterone receptor (PR) signaling pathway - cell viability counter screen (AID 1346799; calls by dose curve; also: nearly all actives have a fitted effect of over 45% in size; also: potency is read from the fitted curve at half-maximal effect)
Procedure, shortened: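 HEK293T PR-UAS-bla, 3,000 cells/well, 2% charcoal-stripped FBS; 6 h settle, compound 16 h at 37C/5% CO2; LiveBLAzer 2 h RT, then CellTiter-Glo 30 min RT, luminescence read.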

[13] = qHTS assay to identify small molecule antagonists of the TGF-beta/Smad signaling pathway - cell viability counter screen (AID 1346824); also: nearly all actives have a fitted effect of over 50% in size; also: potency is read from the fitted curve at half-maximal effect
Procedure, shortened: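 SBE-bla HEK 293T cells, incubated overnight, then compound plus 0.25 ng/mL TGF-beta1 (stock added) for 5 hr at 37 C. Viability was read in the same wells by CellTiter-Glo luminescence after 30 min at room temperature.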

[14] = qHTS assay to identify small molecule agonists of the TGF-beta/Smad signaling pathway - cell viability counter screen (AID 1346829); also: nearly all actives have a fitted effect of over 45% in size; also: potency is read from the fitted curve at half-maximal effect
Procedure, shortened: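 In parallel with the Smad reporter read, viability of HEK 293T cells stably carrying SBE-bla is quantified by ATP luminescence following 5 hr compound treatment.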

[15] = qHTS assay to identify small molecule agonists of the TGF-beta/Smad signaling pathway (AID 1346859; active = well fitted activation curve with a large enough effect in the signal ratio in the repeat runs, not every such curve was filed as active; the % refers to the signal ratio; also: series mostly up to about 77 µM)
Procedure, shortened: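 Read-out: fluorescence at 460 and 530 nm (405 nm excitation) after a 2 hr room-temperature incubation with beta-lactamase FRET substrate. SBE-bla HEK 293T cells had been treated with test compounds for 5 hr at 37 C.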

[16] = Human pregnane X receptor (PXR) small molecule agonists, qHTS cell viability counter screen (AID 1346977); also: nearly all actives have a fitted effect of over 50% in size; also: potency is read from the fitted curve at half-maximal effect
Procedure, shortened: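 Fluorescence read-out (CellTiter-Fluor) of viability in PXR-Luc HepG2 cells, multiplexed with the luciferase agonist read. Compounds in DMSO added after 5hr plating; 24hr total exposure at 37C, 5% CO2.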

[17] = biological target: Thyrotropin-releasing hormone receptor (Homo sapiens) (UniProt P34981); assay: qHTS assay to identify small molecule antagonists of the thyrotropin-releasing hormone receptor (TRHR) signaling pathway (AID 1346877; active = well fitted inhibition curve with a large enough effect in the repeat runs, not every such curve was filed as active; also: series mostly up to about 51 µM)
Procedure, shortened: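 Cells (TRHR-HEK293) are plated and kept 18 h at 37 °C/5% CO2. A calcium-sensitive dye is added for 2 h, compound follows for 5 min at room temperature, and TRH is then given at 1 nM final.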

[18] = biological target: Thyrotropin-releasing hormone receptor (Homo sapiens) (UniProt P34981); assay: qHTS assay to identify small molecule agonists of the thyrotropin-releasing hormone receptor (TRHR) signaling pathway (AID 1346891; calls by dose curve;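 also: HEK293 cells expressing TRHR with calcium dye readout; series mostly up to about 58 µM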)
Procedure, shortened: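 HEK293/TRHR cells, 1500 per well, 18 h 37 °C; Ca dye 2 h 37 °C; pin-tool compound addition (agonist mode); kinetic fluorescence 3 min, 1 s reads; 15 concentrations, triplicate.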

[19] = biological target: Androgen receptor (Homo sapiens) (UniProt P10275); assay: qHTS assay to identify small molecule agonists of the androgen receptor (AR) signaling pathway in the presence of an antagonist (AID 1259381; calls by dose curve; also: nearly all actives have a fitted effect of over 15% in size)
Procedure, shortened: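 Cells are MDA-kb2 (human breast carcinoma, MMTV-luc, AR/GR responsive). Nilutamide is present at 3.0uM final throughout; compounds are added at 15 concentrations and incubated 16hr at 37C before ONE-Glo luminescence detection.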

[20] = qHTS assay to identify small molecule antagonists of the estrogen receptor beta (ER-beta) signaling pathway - cell viability counter screen (AID 1259382); also: series mostly up to about 92 µM; nearly all actives have a fitted effect of over 55% in size
Procedure, shortened: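 Following a 6 hr plating period, HEK293T cells carrying a UAS-driven beta-lactamase reporter under ER-beta control received compounds and 1nM E2 (final). After 16 hr at 37C and 2 hr substrate loading, CellTiter-Glo luminescence indicated viability.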

Measured: Potency

Sequence of Estrogen receptor (Homo sapiens) (P03372 whole entry, looked up): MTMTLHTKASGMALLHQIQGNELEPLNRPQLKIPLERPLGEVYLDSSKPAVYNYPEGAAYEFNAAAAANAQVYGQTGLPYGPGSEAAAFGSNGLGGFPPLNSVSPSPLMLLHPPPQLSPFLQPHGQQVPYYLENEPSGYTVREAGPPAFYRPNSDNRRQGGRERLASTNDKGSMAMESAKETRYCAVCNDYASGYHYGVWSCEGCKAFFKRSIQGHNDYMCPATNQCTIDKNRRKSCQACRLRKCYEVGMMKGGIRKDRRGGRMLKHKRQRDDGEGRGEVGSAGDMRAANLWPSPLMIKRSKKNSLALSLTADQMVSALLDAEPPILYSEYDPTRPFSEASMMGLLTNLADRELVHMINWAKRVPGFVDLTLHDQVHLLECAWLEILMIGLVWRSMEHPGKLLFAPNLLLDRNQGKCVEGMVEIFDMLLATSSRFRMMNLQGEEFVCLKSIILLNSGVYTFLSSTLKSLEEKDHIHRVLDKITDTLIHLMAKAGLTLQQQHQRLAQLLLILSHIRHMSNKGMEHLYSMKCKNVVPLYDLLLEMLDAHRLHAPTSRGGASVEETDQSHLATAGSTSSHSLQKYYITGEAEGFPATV
Sequence of Thyrotropin-releasing hormone receptor (Homo sapiens) (P34981 whole entry, looked up): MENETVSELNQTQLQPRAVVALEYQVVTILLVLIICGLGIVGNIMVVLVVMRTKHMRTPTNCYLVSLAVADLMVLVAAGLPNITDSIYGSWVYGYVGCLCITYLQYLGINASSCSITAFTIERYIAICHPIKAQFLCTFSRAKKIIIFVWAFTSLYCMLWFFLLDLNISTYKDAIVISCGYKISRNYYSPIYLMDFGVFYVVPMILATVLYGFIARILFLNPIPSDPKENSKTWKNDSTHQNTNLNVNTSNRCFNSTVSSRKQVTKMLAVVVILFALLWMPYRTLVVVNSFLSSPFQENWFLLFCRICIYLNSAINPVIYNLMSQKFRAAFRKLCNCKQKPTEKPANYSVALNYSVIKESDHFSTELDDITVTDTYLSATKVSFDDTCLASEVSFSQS
Sequence of Androgen receptor (Homo sapiens) (P10275 whole entry, looked up): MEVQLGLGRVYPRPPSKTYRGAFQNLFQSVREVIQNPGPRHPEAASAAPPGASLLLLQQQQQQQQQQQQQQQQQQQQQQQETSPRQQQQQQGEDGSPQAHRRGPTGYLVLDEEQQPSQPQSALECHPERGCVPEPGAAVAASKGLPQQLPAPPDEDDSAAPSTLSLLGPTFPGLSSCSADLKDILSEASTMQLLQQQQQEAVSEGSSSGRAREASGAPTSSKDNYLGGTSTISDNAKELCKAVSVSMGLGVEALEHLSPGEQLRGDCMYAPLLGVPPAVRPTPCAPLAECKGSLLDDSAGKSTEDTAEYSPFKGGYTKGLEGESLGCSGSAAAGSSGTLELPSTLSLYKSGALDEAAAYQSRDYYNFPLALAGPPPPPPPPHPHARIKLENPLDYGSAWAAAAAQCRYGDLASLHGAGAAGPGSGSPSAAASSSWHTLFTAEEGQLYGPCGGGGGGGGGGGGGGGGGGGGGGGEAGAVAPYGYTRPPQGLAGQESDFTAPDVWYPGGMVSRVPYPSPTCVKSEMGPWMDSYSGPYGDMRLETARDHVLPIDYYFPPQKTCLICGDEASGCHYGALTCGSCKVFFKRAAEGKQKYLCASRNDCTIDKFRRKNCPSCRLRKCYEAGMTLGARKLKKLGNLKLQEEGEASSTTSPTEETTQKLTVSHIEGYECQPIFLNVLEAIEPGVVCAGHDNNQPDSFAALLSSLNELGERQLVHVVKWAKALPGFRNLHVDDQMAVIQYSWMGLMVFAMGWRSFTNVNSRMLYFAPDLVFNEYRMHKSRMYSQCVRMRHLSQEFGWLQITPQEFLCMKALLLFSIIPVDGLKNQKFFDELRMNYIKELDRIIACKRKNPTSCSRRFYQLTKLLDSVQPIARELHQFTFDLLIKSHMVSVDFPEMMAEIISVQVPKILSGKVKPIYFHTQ
Sequence of Thyrotropin receptor (Homo sapiens) (P16473 whole entry, looked up): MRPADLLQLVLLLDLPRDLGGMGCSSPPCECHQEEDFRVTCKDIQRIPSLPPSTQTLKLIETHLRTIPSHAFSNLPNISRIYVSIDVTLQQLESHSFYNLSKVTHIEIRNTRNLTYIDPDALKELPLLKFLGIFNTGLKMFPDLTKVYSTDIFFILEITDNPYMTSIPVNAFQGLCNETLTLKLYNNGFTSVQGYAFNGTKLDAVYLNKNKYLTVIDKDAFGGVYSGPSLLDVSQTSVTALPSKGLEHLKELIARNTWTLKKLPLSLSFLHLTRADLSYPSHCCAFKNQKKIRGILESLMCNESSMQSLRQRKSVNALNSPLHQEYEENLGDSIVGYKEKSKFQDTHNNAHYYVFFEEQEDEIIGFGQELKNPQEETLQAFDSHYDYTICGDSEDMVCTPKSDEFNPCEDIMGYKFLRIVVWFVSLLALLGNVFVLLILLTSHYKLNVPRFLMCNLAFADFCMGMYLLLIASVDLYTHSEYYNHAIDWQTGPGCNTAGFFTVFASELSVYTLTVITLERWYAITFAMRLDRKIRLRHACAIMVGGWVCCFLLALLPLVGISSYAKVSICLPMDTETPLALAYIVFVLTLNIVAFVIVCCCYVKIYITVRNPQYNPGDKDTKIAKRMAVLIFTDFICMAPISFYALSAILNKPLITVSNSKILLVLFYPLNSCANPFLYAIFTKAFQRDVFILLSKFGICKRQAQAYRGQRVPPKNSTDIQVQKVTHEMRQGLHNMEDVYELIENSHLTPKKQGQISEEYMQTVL
Sequence of Progesterone receptor (Homo sapiens) (P06401 whole entry, looked up): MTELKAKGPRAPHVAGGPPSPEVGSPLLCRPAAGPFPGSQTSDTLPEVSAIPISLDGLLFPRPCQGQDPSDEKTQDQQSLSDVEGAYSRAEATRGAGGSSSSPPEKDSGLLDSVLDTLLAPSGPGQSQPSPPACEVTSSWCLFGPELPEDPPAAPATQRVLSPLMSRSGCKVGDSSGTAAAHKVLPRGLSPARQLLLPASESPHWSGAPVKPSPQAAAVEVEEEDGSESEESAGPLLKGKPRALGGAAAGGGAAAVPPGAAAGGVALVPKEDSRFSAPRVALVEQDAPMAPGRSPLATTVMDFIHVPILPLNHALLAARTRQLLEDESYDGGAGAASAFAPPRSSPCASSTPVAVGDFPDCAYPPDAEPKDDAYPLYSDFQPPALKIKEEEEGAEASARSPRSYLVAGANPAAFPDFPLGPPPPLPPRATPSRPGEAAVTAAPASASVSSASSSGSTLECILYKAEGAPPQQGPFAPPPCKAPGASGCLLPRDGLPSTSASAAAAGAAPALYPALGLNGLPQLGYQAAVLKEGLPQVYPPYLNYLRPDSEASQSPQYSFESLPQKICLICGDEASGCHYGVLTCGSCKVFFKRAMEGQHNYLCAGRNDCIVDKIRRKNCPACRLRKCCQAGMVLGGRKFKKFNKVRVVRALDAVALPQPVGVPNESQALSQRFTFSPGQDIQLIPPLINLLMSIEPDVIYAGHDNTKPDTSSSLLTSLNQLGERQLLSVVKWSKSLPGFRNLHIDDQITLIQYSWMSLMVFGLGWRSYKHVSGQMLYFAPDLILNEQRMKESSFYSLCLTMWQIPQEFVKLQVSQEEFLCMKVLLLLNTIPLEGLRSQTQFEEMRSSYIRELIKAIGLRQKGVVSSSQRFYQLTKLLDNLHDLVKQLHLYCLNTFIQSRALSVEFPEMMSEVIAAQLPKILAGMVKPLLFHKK
Sequence of Estrogen receptor beta (Homo sapiens) (Q92731 whole entry, looked up): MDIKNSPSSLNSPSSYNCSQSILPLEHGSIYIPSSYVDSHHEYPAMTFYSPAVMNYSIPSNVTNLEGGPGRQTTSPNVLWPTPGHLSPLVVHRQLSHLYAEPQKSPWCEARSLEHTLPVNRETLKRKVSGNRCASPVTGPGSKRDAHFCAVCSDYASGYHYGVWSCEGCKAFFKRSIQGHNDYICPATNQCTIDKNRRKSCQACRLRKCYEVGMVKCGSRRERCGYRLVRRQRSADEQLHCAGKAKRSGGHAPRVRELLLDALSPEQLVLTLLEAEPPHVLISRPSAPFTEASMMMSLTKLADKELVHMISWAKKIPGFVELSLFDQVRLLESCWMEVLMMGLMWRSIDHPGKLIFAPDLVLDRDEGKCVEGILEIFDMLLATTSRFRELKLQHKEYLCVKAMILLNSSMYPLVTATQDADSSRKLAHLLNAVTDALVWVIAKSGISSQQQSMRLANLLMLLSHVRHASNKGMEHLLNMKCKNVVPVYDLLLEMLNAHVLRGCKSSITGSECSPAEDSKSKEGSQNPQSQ

ClC(Cl)(Cl)c1ccccc1
not listed: [17] | [18] | [19] | [20]
inactive: all other assays above

CCCCC(C#N)(Cn1cncn1)c1ccc(Cl)cc1 (stereo unspecified)
active: [7] 60.9 µM and 54.5 µM | [10] 30.5 µM
not listed: [1] | [2] | [4] | [19] | [20]
inactive: all other assays above

CC[n+]1c(-c2ccccc2)c2cc(N)ccc2c2ccc(N)cc21
active: [3] 24.2 µM and 10.6 µM | [4] 1.53 µM and 1.06 µM | [8] 48.3 µM and 26.6 µM | [10] 38.4 µM | [11] 5.31 µM | [12] 3.76 µM | [16] 27.2 µM
inactive: [5] | [9] | [13] | [14] | [15] | [17] | [18]

COP(=S)(OC)Oc1ccc(S(=O)(=O)N(C)C)cc1
not listed: [1] | [2] | [11] | [17] | [18] | [20]
inactive: all other assays above

C[C@]12CCC(=O)C=C1CC[C@@H]1[C@@H]2CC[C@@]2(C)[C@H]1CC[C@]2(C)O
active: [5] 11.3 µM and 10.6 µM
not listed: [1] | [2] | [9] | [12] | [19]
inactive: all other assays above

ClCC(Cl)CCl
not listed: [1] | [2] | [5] | [9] | [19] | [20]
inactive: all other assays above

O=C(O)c1nn(Cc2ccc(Cl)cc2Cl)c2ccccc12
active: [4] 27.1 µM and 26.6 µM
not listed: [1] | [2] | [15] | [20]
inactive: all other assays above

NN=C(N)N
inactive: [3] | [4] | [20] | [8] | [10] | [12] | [13] | [14] | [15] | [16]

ClC(Cl)=C(Cl)C(Cl)=C(Cl)Cl
not listed: [1] | [2] | [19] | [20]
inactive: all other assays above

CC(C)(c1ccc(OCC2CO2)cc1)c1ccc(OCC2CO2)cc1 (stereo unspecified)
active: [4] 61.9 µM
not listed: [1] | [2] | [9] | [10] | [20]
inactive: all other assays above

Nc1ccc([N+](=O)[O-])cc1N
active: [3] 61.1 µM and 30.6 µM | [8] 48.5 µM and 38.6 µM | [16] 22.4 µM and 61.1 µM
inactive: [20] | [6] | [9] | [12] | [13] | [14] | [15] | [17] | [18]
21.7 µM (active) and inactive: [4]

CCC(=O)Nc1ccc(Cl)c(Cl)c1
not listed: [1] | [2] | [4] | [5] | [10]
inactive: all other assays above

N#Cc1c(Cl)c(Cl)c(Cl)c(C#N)c1Cl
inactive: [5] | [6] | [15]
active: [2] 3.78 µM | [3] 16.9 µM and 24.3 µM | [4] 8.47 µM and 19.3 µM | [8] 23.9 µM and 54.5 µM | [10] 3.37 µM and 3.86 µM | [11] 19 µM and 13.7 µM | [12] 21.3 µM and 19.3 µM | [13] 48 µM and 49 µM | [14] 48 µM and 54.9 µM | [16] 12.6 µM and 13.7 µM
